# Bioassay records from PubChem BioAssay.
# Compounds with a hit are over-represented: about 19% of the library has one in this group of screens.
# HT1080-NT tox: kills 2HG-producing HT-1080-NT fibrosarcoma cells; HT-1080-NT fibrosarcoma viability, CellTiter-Glo ATP luminescence, 48 h; Potency, µM (series often up to 46.1 µM), without a hit: top-dose activity, negative = less viability, hits mostly cytotoxic; hit rate 1.6% among 360,000; AID 686970;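 also: NT is the 2HG producing partner of a matched IDH1 knockdown line; 0% = DMSO-treated cells and -100% = media-only wells without cells; nearly all actives have a fitted effect of over 55% in size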
#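 Fibrosarcoma NT cells, 750 per well in 5% FBS RPMI, were exposed to compound for 48 hours. Viability: CellTiter-Glo luminescence.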
# HT1080 IDH1KD tx: kills HT-1080 cells with IDH1 knockdown; HT-1080 IDH1 knockdown viability, ATP luminescence, 48 h; Potency, µM (highest dose often 46.1 µM), for the others: at the highest dose activity, negative = toxicity, usual class: cytotoxic; hit rate 2% among 360,000; AID 686971;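 also: 0% = DMSO wells and -100% = cell-free medium wells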
#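 % activity derives from luminescence (CellTiter-Glo), normalised to DMSO and no-cell wells. HT-1080-IDH1KD cells, 750/well, had 48 h compound exposure at 37 °C.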
# KB-3-1 tox: kills parental KB-3-1 adenocarcinoma cells | hit rate 1.4% among 400,000 | KB-3-1 viability, CellTiter-Glo ATP luminescence, 72 h | AID 1347075 | Potency, µM (titrated, usually from 46.1 µM), usual class: cytotoxic; also: nearly all actives have a fitted effect of over 60% in size
#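 Using CellTiter-Glo luminescence, growth of non-resistant KB-3-1 adenocarcinoma cells is assessed 72 h after pin-tool compound addition at 37 °C. Normalized responses across the concentration series yield fitted curves.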
# DT40 TDP1 CPT: growth inhibition of DT40 Tdp1-/-;hTDP1 cells with camptothecin (screen for TDP1 inhibitors). chicken DT40 Tdp1-/-;hTDP1 cells + 20 nM CPT, ATP luminescence, 48 h. Potency, µM (series often up to 46.2 µM), inactives show at the top dose activity change, negative = growth inhibition, actives largely listed as inhibitors. hit rate 12% among 420,000; also: nearly all actives have a fitted effect of over 55% in size
#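 Chicken DT40 Tdp1-/- cells stably complemented with human TDP1 were seeded at 400 cells/well in medium containing 20 nM camptothecin, exposed to pin-transferred compounds, and grown at 37 °C for at least 48 hr. Viability was read as ATP luminescence.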
# KB-V1 MDR tox: KB-V1 MDR subline cytotoxicity; KB-V1 MDR cells viability, CellTiter-Glo, 72 h; Potency, µM (top dose mostly 46.1 µM), actives largely listed as cytotoxic; hit rate 3.4% among 400,000; AID 1347076; also: nearly all actives have a fitted effect of over 60% in size
#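 KB-V1 MDR subline cells in DMEM (phenol-red free, 10% FBS) exposed to compounds in qHTS concentration series for 72 h at 37 degrees C. Viability read by CellTiter-Glo luminescence; concentration-effect curves fitted after normalization and correction.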
# TDP1 cell noCPT: qHTS for Inhibitors of human tyrosyl-DNA phosphodiesterase 1 (TDP1): qHTS in cells in absence of CPT | hit rate 15% among 420,000 | Potency, µM (doses to about 46.2 µM), for the others: top-dose activity change, negative = growth inhibition, hits mostly inhibitors | AID 686978, 2013 | DT40 Tdp1-/- hTDP1 cells, no CPT, ATP luminescence, 48 h; also: nearly all actives have a fitted effect of over 55% in size
#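 Readout: luminescence from CellTiter-Glo after 30 min in the dark at RT. Cells: DT40 Tdp1-/- with stable hTDP1, 400/well. Exposure: compounds alone, ≥48 hr, 37 °C.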
# * = called active by the depositor; i = inactive; ? = inconclusive; . = not tested or not shown; ! = not active in a repeat; [ ] = dose if it differs, or a comment. Calls follow the shape of the dose curve; as a rule, active = well fitted curve in the direction sought with a large enough effect; inconclusive = small, poorly fitted or top-dose-only effect, or another doubt; inactive = no such curve, though single readings can be large; an effect the other way counts as inactive or inconclusive. Unless noted, % is scaled to controls: 0 for no effect and ±100 for the full control effect; potency is read from the fitted curve at half-maximal effect.
SMILES,HT1080-NT tox,HT1080 IDH1KD tx,KB-3-1 tox,DT40 TDP1 CPT,KB-V1 MDR tox,TDP1 cell noCPT
COc1cc(NC(=O)c2ccc([N+](=O)[O-])o2)ccc1NC(=O)c1ccco1,9.6%,19.3%,?,0.651µM*,i,0.92µM*
Cc1ccc(S(=O)(=O)N(CC(=O)NCc2ccncc2)C2CCCCC2)cc1,0.9%,1.1%,i,11.6µM*,i,9.2µM*
CC(=O)OC1CC2C(C)(C)C(=O)[C@@H]3OC3[C@@]2(C)C2CC[C@]3(C)C(=CC(=O)OC3c3ccoc3)[C@]12C (stereo partly drawn),.,.,.,11.0%,.,-5.2%
CCOc1ccccc1C(=O)Nc1nnc(CC)s1,9.5%,-1.9%,i,16.4µM*,i,20.6µM*
Cc1cccc(C)c1Nc1c(-c2ccccc2F)nc2cccc(C)n12,.,.,i,10.3µM*,i,-78.0%
CCOc1cccc(C2C=C(c3ccc4c(c3)OCO4)NC(c3ccccc3Cl)N2)c1O (stereo not drawn),.,.,i,?,i,11.2µM*
Cc1ccc2oc(=O)c3cc(C(=O)NCCCOC(C)C)sc3c2c1,.,.,i,10.4%,i,-23.8%
COC(=O)C1CCN(C(=O)c2sc3nc(-c4ccccc4)cn3c2C)CC1,0.1%,-7.9%,i,-13.2%,i,-23.4%
CC(=O)N(\C=C/C=C/C=C1\Sc2ccccc2C1=O)c1ccccc1,?,?,i,29.1µM*,?,13µM*
CC(C)Cc1nnc(NC(=O)c2ccc([N+](=O)[O-])cc2)s1,4.7%,11.2%,i,-15.9%,i,-24.0%
COc1ccc(-c2n[nH]c(C)c2-c2cc(OC)ccc2O)cc1,-1.8%,-1.6%,i,?,i,?
O=C(Nc1ccn(Cc2ccccc2F)n1)c1ccc(COc2ccc(Br)cc2)cc1,?,?,?,11.2µM*,?,?
COc1ccc(NC(=O)CCNS(=O)(=O)c2cc(Br)cnc2N)c(OC)c1,11.2%,14.2%,i,10.9%,i,4.0%
CCN(CC)S(=O)(=O)c1ccc(Oc2ccc(S(=O)(=O)N(CC)CC)cc2)cc1,?,-29.4%,?,18.4µM*,2.31µM*,5.8µM*
COc1ccccc1NS(=O)(=O)c1cc(NC(=O)c2ccccc2F)ccc1N1CCOCC1,-1.4%,-6.5%,i,16.4µM*,?,13µM*
COc1ccc(OC)c(NC(=O)CCc2c(C)nn(-c3ccc(N4CCCC4)nn3)c2C)c1,.,.,.,20.6µM*,.,14.6µM*
Cc1csc(SCC(=O)c2c(N)n(CC(C)C)c(=O)n(C)c2=O)n1,2.6%,4.9%,i,16.4µM*,i,20.6µM*
COCCCNC(=O)c1cc2c(=O)oc3ccc(C)cc3c2s1,.,.,.,6.51µM*,.,5.8µM*
COC(=O)c1sc(NC(=O)COc2ccccc2C)nc1C,-18.1%,-17.6%,i,0.2%,i,-4.2%
O=C1[C@@H]2C(c3cccnc3)=NO[C@@H]2C(=O)N1c1ccc2ccccc2c1,10.0%,-0.5%,i,6.51µM*,i,18.4µM*
O=S(=O)(c1ccccc1)N1CCN(c2ncnc3scc(-c4ccccc4)c23)CC1,-19.0%,-24.5%,i,16.4µM*,?,?
COc1cc(NC(=O)c2ccc(-n3cnc4cccnc43)cc2)cc(OC)c1,.,.,?,.,i,.
COc1ccc(CNC(=O)C[C@H]2C[C@H](C(=O)N3CCOCC3)[C@@]3(CCC4CCCC4)c4[nH]c5cc(-c6ccco6)ccc5c4CCN3C2=O)cc1OC,?,?,?,18.4µM*,i,?
CCCCCCCCC1=NCCc2c1[nH]c1ccccc21,?,?,i,?,i,20.6µM*
CCSc1nnc(NC(=O)COc2ccccc2)s1,2.0%,25.0%,i,10.0%,i,13.5%
SMILES,HT1080-NT tox,HT1080 IDH1KD tx,KB-3-1 tox,DT40 TDP1 CPT,KB-V1 MDR tox,TDP1 cell noCPT
CCOC(=O)COc1ccc(CC)cc1C(=O)c1ccn2nc(-c3ccc(Cl)cc3)cc2n1,.,.,i,20.6µM*,?,20.6µM*
COc1cccc(/C=C/c2nc(C#N)c(NCCN(C)C)o2)c1,.,.,i,-29.9%,i,?
Cc1ccc(NS(=O)(=O)c2c(C(=O)N3CCCCCC3)c(C)n(C)c2C)cc1C,4.3%,2.3%,i,?,i,?
COc1ccccc1NC(=O)C(=O)NNS(=O)(=O)c1ccc2ccccc2c1,0.0%,0.2%,i,23.1µM*,i,25.9µM*
CCOc1ccccc1NC(=O)CSc1ccc2nnc(CCNS(=O)(=O)c3ccccc3)n2n1,.,.,i,-22.7%,i,-21.1%
O=C(C1CC1)N1CCC(C(O)(c2ccccc2)c2ccccc2)CC1,2.7%,-0.6%,i,-0.4%,i,-26.6%
CC(C)(C)N1C(=O)c2ccccc2NC(=O)C1C(=O)NCCc1ccccc1F (stereo not drawn),20.4%,26.9%,i,?,i,?
O=C(c1[nH]c(C(F)(F)F)nc1-c1ccccc1)N1CCN(c2ccccc2)CC1,?,2.06µM*,6.51µM*,4.61µM*,?,4.11µM*
CCOC(=O)C1=C(C)c2ccccc2OC1(CC)C(=O)OCC (stereo not drawn),3.5%,6.3%,i,?,i,?
O=C(C1CCC1)N1CCN(S(=O)(=O)c2ccc(Br)cc2Cl)CC1,-0.4%,-9.3%,i,?,i,?
O=C(CC1C[C@H](C(=O)N2CCOCC2)[C@@]2(CCC3CCCC3)c3[nH]c4ccccc4c3CCN2C1=O)NCCN1CCOCC1 (stereo partly drawn),4.4%,0.4%,i,?,i,?
Cc1ccccc1Cn1c(=O)n(CC2CCC(C(=O)NCCc3ccccc3)CC2)c(=O)c2ccccc21 (stereo not drawn),-0.2%,-1.8%,?,20.6µM*,i,29.1µM*
C[C@H](CO)N1C[C@H](C)[C@@H](CN(C)Cc2cncnc2)Oc2cc(Br)ccc2S1(=O)=O,1.1%,-0.4%,i,?,?,?
Oc1ccc(Br)cc1-c1nc2cnccn2c1NC1CCCC1,-13.4%,-12.7%,?,?,23.1µM*,?
CCOc1cc(/C=C(\C#N)C(=O)Nc2ccc(S(N)(=O)=O)cc2)ccc1OCCN1CCOCC1,0.2%,-4.2%,i,1.5%,i,-15.3%
Cc1ccc(-c2[nH]ncc2C(=O)c2cccc(F)c2)c(O)c1,-14.3%,-10.4%,i,?,i,14.6µM*
Cc1cccc(C(=O)c2cn[nH]c2-c2ccc(C)cc2O)c1,-1.3%,-5.2%,i,-8.7%,i,-23.1%
Cc1cccc(C(=O)Nc2ccccc2SCC(=O)Nc2ccc(C)c(Cl)c2)c1,-20.3%,?,11.6µM*,?,?,?
